This is an account of results in PubChem BioAssay AID743293 (Broad Institute, 2014).

Structures are written as SMILES. Entries with a potency or affinity are not part of this list. Activity calls are given as the source filed them.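 The calls were made as follows: active = compounds lowering fluorescence with a fitted half-maximal concentration at or below a set limit tied to top dose; inconclusive = flat curve with 30 to 70% inhibition, or poor fit; inactive = the rest.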

This assay addresses Caspase-9 (Homo sapiens) (UniProt P55211). In words: caspase-9 enzyme inhibition, dose response, selectivity assay for caspase-6 inhibitor project, biochemical, fluorescence, plate reader, cherry-picked samples (AID 743293).

Chain of Caspase-9 (Homo sapiens) (P55211 whole entry, looked up): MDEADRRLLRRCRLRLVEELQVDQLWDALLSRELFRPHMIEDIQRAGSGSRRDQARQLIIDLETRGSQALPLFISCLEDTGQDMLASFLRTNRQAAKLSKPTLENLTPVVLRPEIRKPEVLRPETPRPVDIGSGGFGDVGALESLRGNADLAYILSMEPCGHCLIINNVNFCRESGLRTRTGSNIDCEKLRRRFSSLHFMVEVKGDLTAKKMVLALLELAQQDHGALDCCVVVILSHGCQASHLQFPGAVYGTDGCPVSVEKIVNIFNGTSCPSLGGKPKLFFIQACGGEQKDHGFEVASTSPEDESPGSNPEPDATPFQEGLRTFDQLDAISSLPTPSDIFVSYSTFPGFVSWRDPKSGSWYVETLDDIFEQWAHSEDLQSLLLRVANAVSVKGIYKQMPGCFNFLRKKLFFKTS

Regarding `CCN(CC)CCCC(C)n1c2nc(=O)[nH]c(=O)c-2nc2cc(Cl)ccc21` (centres undefined), the call was inactive.

Take `O=C(CCO)c1ccc(O)cc1`: the call was inactive. For `Cc1c(CCC(=O)O)c(=O)oc2c(C)c(OCc3ccccc3Cl)ccc12`, the compound was called inactive. Turning to `Cc1oc2c(cc(NS(=O)(=O)c3ccc(C(C)C)cc3)c3ccccc32)c1C(=O)O`, the call was inactive. On to `Nc1ccc(Nc2ccccc2)c(S(=O)(=O)O)c1`, for which the outcome was inactive. `Cc1cccc(NC(=O)CNC(=O)c2cccc(-n3cccc3)c2)c1C`: the compound was classed as inactive.

Take `COc1ccc([N+](=O)[O-])cc1NC(=O)CCS(=O)(=O)c1ccc(Br)cc1`: the compound was classed as inactive.

Consider `Cc1cc(C=O)c(C)n1-c1ccc(Cl)c(C(=O)O)c1`, for which the compound was called inactive.

In the case of `O=C(O)CC(CCc1ccccc1)OC1OC(CO)C(O)C(O)C1O` (centres undefined), the result was inactive. In the case of `Cc1ccc(S(=O)c2ccc([N+](=O)[O-])c3nonc23)cc1` (centres undefined), the compound was classed as inactive. Take `Oc1cc(O)cc(C=Cc2ccc(O)c(O)c2)c1`: the outcome was inactive. For the compound `CCOc1ccc2nc3cc(NCc4ccc(OC)cc4)ccc3c(N)c2c1`, the compound was classed as inactive. Turning to `O=C(Nc1ccc2nc3n(c(=O)c2c1)CCCCC3)c1c(F)ccc([N+](=O)[O-])c1F`, the call was inactive. With `O=C(c1cccc(-n2cccc2)c1)N1CCN(S(=O)(=O)c2ccccc2)CC1`, the result was inactive. As for `O=C(Nc1ccc(S(=O)(=O)Nc2cnc3ccccc3n2)cc1)c1ccc(Cl)c([N+](=O)[O-])c1`, the compound was called inactive. As to `COc1ccc(NC(=O)CN(C)C(=O)c2cccc(-n3cccc3)c2)cc1`, the compound was called inactive. Turning to `O=C(COC(=O)c1ccccc1)Nc1ncc([N+](=O)[O-])s1`, the result was inactive.

Consider `CN(CC(=O)Nc1c(Cl)cccc1Cl)C(=O)c1cccc(-n2cccc2)c1`, for which the result was inactive.

Turning to `O=C(O)Cc1ccc(-n2cccc2)cc1`, the result was inactive. Regarding `C/C(CC(=O)N1CCCC1)=N\NC(=O)c1cc2ccccc2cc1O`, the outcome was inactive.

For the compound `CC(C)(C)c1ccc(NC(=O)COC(=O)c2ccc([N+](=O)[O-])s2)cc1`, the call was inactive.

On to `COc1cc(C)c2c(c1C=O)Oc1c(c(C)c(O)c3c1C(O)OC3=O)OC2=O` (centres undefined), for which the compound was called inactive. With `CCOC(=O)[C@H](Cc1c[nH]c2ccccc12)NC(=O)CN=[N+]=[N-]`, the outcome was inactive. For `O=C(O)CCc1ccc(-c2ccc(Br)cc2)n1CC(=O)O` the value was “inactive”; for `CNS(=O)(=O)c1cccc(C(=O)OCC(=O)N2c3ccccc3NC(=O)C2(C)C)c1`, “inactive”; for `CCCCNC(=O)c1nc(C2CCNCC2)oc1-c1cccc(C(F)(F)F)c1`, “inactive”. For `O=c1cc2c(=O)oc3cc(O)c(O)oc3c2c(O)c1O`, the result was inactive. Take `Oc1cc2c(cc1O)[C@H]1c3ccc(O)c(O)c3OC[C@@]1(O)C2`: the result was inactive. As to `Cc1ccc(C)c(NC(=O)CN(C)C(=O)c2cccc(-n3cccc3)c2)c1`, the compound was classed as inactive.
